# Hit rate of the full screen: of about 2,400 compounds, about 750 (31%) were called active.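 Rule for the calls: active = median signal gain over dofetilide-blocked control wells reaching their mean plus 3 SD, so readout 1 at least 0; inactive = the rest.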 The list shows a part of the results.
# Molecular target: Voltage-gated inwardly rectifying potassium channel KCNH2 (Homo sapiens) (UniProt Q12809)
# Assay: hERG protection against dofetilide inhibition, confirmation, cell-based, thallium flux, duplicate retest, dofetilide IC70 (AID 1835)
# Conditions: hERG cell line, FluxOR thallium flux, dofetilide-blocked; at 10 µM; stronger effect = higher value
# Sequence of Voltage-gated inwardly rectifying potassium channel KCNH2 (Homo sapiens) (Q12809 whole entry, looked up): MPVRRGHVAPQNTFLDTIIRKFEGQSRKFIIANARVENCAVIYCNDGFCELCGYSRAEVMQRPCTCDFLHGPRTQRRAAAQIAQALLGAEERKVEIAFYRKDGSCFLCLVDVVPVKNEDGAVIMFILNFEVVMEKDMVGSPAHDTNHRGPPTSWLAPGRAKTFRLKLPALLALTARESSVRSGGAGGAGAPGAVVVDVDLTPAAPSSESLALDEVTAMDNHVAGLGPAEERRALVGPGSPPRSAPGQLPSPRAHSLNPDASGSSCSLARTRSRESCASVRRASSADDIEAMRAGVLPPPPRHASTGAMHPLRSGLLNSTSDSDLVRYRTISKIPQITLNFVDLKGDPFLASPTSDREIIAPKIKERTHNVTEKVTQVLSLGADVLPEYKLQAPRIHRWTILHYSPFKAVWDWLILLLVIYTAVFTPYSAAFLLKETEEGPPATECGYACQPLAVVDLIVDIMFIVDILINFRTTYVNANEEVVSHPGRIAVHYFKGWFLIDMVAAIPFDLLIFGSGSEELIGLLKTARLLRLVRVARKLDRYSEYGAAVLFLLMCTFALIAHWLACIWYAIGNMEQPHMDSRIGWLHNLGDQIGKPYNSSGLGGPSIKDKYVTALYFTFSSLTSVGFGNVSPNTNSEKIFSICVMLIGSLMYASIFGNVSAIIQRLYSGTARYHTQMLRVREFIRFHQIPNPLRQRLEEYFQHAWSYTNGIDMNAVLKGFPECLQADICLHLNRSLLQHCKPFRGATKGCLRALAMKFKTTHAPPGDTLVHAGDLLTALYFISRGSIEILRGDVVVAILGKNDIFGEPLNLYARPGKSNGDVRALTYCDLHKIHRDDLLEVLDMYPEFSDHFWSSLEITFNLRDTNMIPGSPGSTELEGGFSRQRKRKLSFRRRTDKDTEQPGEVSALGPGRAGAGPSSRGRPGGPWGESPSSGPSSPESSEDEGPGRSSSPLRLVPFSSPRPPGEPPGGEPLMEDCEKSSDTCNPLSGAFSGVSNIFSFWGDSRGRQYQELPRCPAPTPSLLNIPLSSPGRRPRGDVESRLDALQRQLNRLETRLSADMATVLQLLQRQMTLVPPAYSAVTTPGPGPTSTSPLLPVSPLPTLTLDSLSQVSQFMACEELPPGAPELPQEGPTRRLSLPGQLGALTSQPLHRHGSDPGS
row,Structure (SMILES),"activity increase over dofetilide control, less the hit threshold"
1,Cc1nnc(SCC2=C(C(=O)O)N3C(=O)C(NC(=O)Cn4nc(C(F)F)cc4C)C3SC2)s1 (stereo not drawn),-5% (inactive)
2,C/C(CCC12CC3CC(CC(C3)C1)C2)=N\NC(N)=S,0% (inactive)
3,CC(=O)NC1C(Oc2ccccc2C)OC(CO)C(O)C1O (stereo not drawn),-10% (inactive)
4,Cc1cc(C=O)c2c(c1)C=CC1(Oc3ccccc3C(=O)N1C)O2 (stereo not drawn),-29% (inactive)
5,Cc1ccc2c(c1)N(CCC(=O)NCc1cccnc1)C(=O)CO2,-17% (inactive)
6,O=C(COc1ccccc1[N+](=O)[O-])Nc1cc(Cl)ccc1C(=O)O,-10% (inactive)
7,CC1=CC(=O)C(C(C)C)=CC1=NC(=O)c1ccc(C)cc1,-36% (inactive)
8,CCCCC1C2=C(CCCC2=O)OC2=C1C(=O)CCC2,-13% (inactive)
9,O=C(NC(=S)Nc1ccccc1N1CCCC1)c1ccccc1Br,-2% (inactive)
10,CCOC(=O)c1c(C)oc2cc(Br)c(OC)cc12,-2% (inactive)
11,CCSc1nnc(NC(=O)Cn2cnc3c2c(=O)n(C)c(=O)n3C)s1,-22% (inactive)
12,Cc1ccc(C(=O)NC(C)c2ccc(C)c(C)c2)s1 (stereo not drawn),-6% (inactive)
13,CC(C)CC1C(C#N)=C(N)Oc2n[nH]c(-c3cccs3)c21 (stereo not drawn),-16% (inactive)
14,O=C(Nc1nc(-c2ccccc2)c(-c2ccccc2)o1)c1ccc(F)cc1,17% (active)
15,O=C(O)Cn1cc(CN2CCOCC2)c2ccccc21,-22% (inactive)
16,Cc1ccc(F)cc1CNC(=O)C1CCC(=O)N(C2CC2)C1 (stereo not drawn),-7% (inactive)
17,Cc1ccc(-c2nc(CS(=O)(=O)CC(=O)NCCN3CCOCC3)c(C)o2)cc1,-13% (inactive)
18,CNC(=O)NC(=O)C(C)N1CCN(C/C=C/c2ccccc2)CC1 (stereo not drawn),-16% (inactive)
19,CCOC(=O)c1cc2c(nc1NC(=S)NCc1ccccc1)CCCC2,-1% (inactive)
20,Cc1cccc(C(=O)NC(=S)NNC(=O)c2ccc(Cl)cc2)c1,-10% (inactive)
21,Cc1ccc(C)c2sc(NC(=O)c3nc4ccccc4s3)nc12,35% (active)
22,CCOc1ccc(NC(=O)C2C(C(=O)O)C3(Cl)C(Cl)=C(Cl)C2(Cl)C3(Cl)Cl)cc1 (stereo not drawn),-8% (inactive)
23,CCOc1ccc(NC(=O)CN(C)C(=O)c2c(-c3c(F)cccc3Cl)noc2C)cc1OCC,-7% (inactive)

row,Structure (SMILES),"activity increase over dofetilide control, less the hit threshold"
1,CSc1nc(-c2ccco2)cc(C(F)(F)F)c1C#N,-17% (inactive)
2,CCSc1nc(=S)cc(C)[nH]1,49% (active)
3,COc1cccc(NC(=O)c2nn(-c3ccc(OC)cc3OC)c(=O)c3ccccc23)c1,-8% (inactive)
4,Cc1nc(NCc2cccnc2)c2c3c(sc2n1)CC(C)CC3 (stereo not drawn),55% (active)
5,O=C(Nc1ccc(N2CCOCC2)cc1)c1ccc(S(=O)(=O)N2CCCCC2)cc1,-10% (inactive)
6,Cc1ccc(NC(=O)COc2cccnc2[N+](=O)[O-])cc1S(=O)(=O)N1CCOCC1,-24% (inactive)
7,CCC(=O)Nc1nnc(-c2ccccn2)o1,-17% (inactive)
8,O=C1c2cccc3cccc(c23)C(=O)C1(O)O,-24% (inactive)
9,N#Cc1ccc(-c2ccc(OCC(=O)Nc3cccnc3)cc2)cc1,-10% (inactive)
10,O=C(O)C1CCN1C1CCCCC1 (stereo not drawn),-16% (inactive)
11,COc1ccc(C(=O)Nc2ccccc2C(=O)O)cc1Cl,5% (active)
12,Cc1onc(C(=O)N2CCC(C(N)=O)CC2)c1-c1ccccc1Cl,-17% (inactive)
13,COc1ccc(Cl)cc1C(=O)Nc1cccnc1Cl,-8% (inactive)
14,CC(C)OC(=O)C1CC(C)(O)C(=O)C(C(=O)OC(C)C)C1c1ccc([N+](=O)[O-])cc1 (stereo not drawn),-22% (inactive)
15,Cc1nn(C)c(C(=O)NC(=S)Nc2ccc([N+](=O)[O-])cc2)c1Cl,18% (active)
16,C=CCn1c(=S)[nH]c2ccc(Br)cc2c1=O,10% (active)
17,Cc1cc(S(=O)(=O)N2CCOCC2)ccc1OCC(=O)NCc1ccco1,-7% (inactive)
18,CCOC(=O)c1sc(NC(=S)NC(=O)c2ccco2)nc1C,7% (active)
19,CCOc1ccc(N(CC)C(=O)COc2cc(=O)n(C)c3ccccc23)cc1,1% (active)
20,O=C(COc1ccc(S(=O)(=O)NCc2ccccc2)cc1Cl)NCC1CCCO1 (stereo not drawn),-26% (inactive)
21,CC(C)(C)c1cc(C(=O)NNC(=O)c2ccc(Cl)cc2)no1,29% (active)
22,Cc1cc(=O)oc2c3c(cc(OCC(=O)N[C@@H](Cc4ccccc4)C(=O)O)c12)OC(C)(C)CC3,-3% (inactive)
23,COc1ccccc1CNC(=O)CCCC(=O)n1ncc2cc(C)ccc21,-12% (inactive)

row,Structure (SMILES),"activity increase over dofetilide control, less the hit threshold"
1,S=C(N/N=C/c1ccccc1Cl)Nc1cccc(Cl)c1Cl,23% (active)
2,CCCn1c(SCN2C(=O)c3ccccc3C2=O)nc2cc(Cl)ccc2c1=O,20% (active)
3,Cc1ccc(NC(=O)CSc2nnc(C3CC3)n2CC2CCCO2)c(C)c1 (stereo not drawn),-14% (inactive)
4,CCOC(=O)c1nnn(CC(=O)Nc2ccccc2OC)c1C(=O)OCC,-3% (inactive)
5,O=[N+]([O-])c1cccnc1Sc1n[nH]c(-c2ccc(Cl)cc2)n1,-14% (inactive)
6,CCCN(CCC)C(=S)NC(=O)c1ccc(Cl)cc1Cl,60% (active)
7,Cc1[nH]c(=O)[nH]c(=O)c1S(=O)(=O)N1CCC(C(=O)NC(C)c2ccccc2)CC1 (stereo not drawn),-4% (inactive)
8,Oc1c(N=NC(=S)Nc2ccccc2F)c2ccccc2n1Cc1ccccc1Cl,-2% (inactive)
9,CCCCn1c(=S)[nH]c2ccccc2c1=O,3% (active)
10,S=C(NCCc1ccccc1)NCCN1CCOCC1,-10% (inactive)
11,COC(=O)c1ccc(Cn2cnc3c(cnn3-c3ccc(Cl)cc3)c2=O)o1,-2% (inactive)
12,C=CCN(CC=C)C(=S)NC(=O)/C=C/c1ccc(OC)cc1,1% (active)
13,Nc1ccc(NC(=O)Nc2ccc(N)cc2)cc1,-3% (inactive)
14,CC1Cc2ccccc2N1C(=S)NC(=O)c1ccco1 (stereo not drawn),6% (active)
15,CC1=CN2C(=N)/C(=C/c3ccc(Sc4ccc(Cl)cc4)o3)C(=O)N=C2S1,-2% (inactive)
16,COc1ccc(-c2nc(=S)c3ccc4ccccc4c3[nH]2)cc1,76% (active)
17,COc1ccc(/C=N/NC(=O)c2ccncc2)cc1CN1CCCc2ccccc21,3% (active)
18,CC(C)Oc1ccccc1C1(c2ccccc2)NC(=O)NC1=O (stereo not drawn),-16% (inactive)
19,CCc1cc(=O)[nH]c(SCc2ccc(C)cc2)n1,-11% (inactive)
20,Cc1c(C)c2ccc(OCC(=O)N[C@@H](Cc3ccccc3)C(=O)O)cc2oc1=O,2% (active)
21,Cc1cccc2nc(-c3cccnc3)c(NCCC(C)C)n12,-70% (inactive)
22,C/C(N)=C(/C#N)C(=O)COC(=O)C1CCC(C(C)(C)C)CC1 (stereo not drawn),-7% (inactive)

# — PubChem BioAssay AID1835 (Johns Hopkins Ion Channel Center, 2009)
